Sampled rows, rich in hits. Any-hit rate of the full collection: about 18%.
DT40 TDP1 no CPT – qHTS for Inhibitors of human tyrosyl-DNA phosphodiesterase 1 (TDP1): qHTS in cells in absence of CPT; DT40 Tdp1-/- hTDP1 cells, no CPT, ATP luminescence, 48 h; Potency, µM (highest dose often 46.2 µM), without a hit: at the highest dose activity change, negative = growth inhibition, usual class: inhibitors; hit rate 15% among 420,000; AID 686978, 2013; also: potency is read from the fitted curve at half-maximal effect; % is scaled to controls: 0 for no effect and ±100 for the full control effect; nearly all actives have a fitted effect of over 55% in size
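Seeded 400 DT40-hTDP1 cells/well (vehicle DMSO, no 20 nM CPT); pinned compounds; ≥48 hr at 37 °C; CellTiter-Glo luminescence as viability measure.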
HepG2 tox – qHTS for Inhibitors of TGF-b: Cytotox Counterscreen | HepG2 CAGA-GFP viability, ATP luminescence, 18 h | Potency, µM (series often up to 46.1 µM), without a hit: at the highest dose activity change, negative = cytotoxicity, usual class: cytotoxic | hit rate 0.76% among 410,000; also: potency is read from the fitted curve at half-maximal effect
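CellTiter-Glo luminescence gave cytotoxicity after 18 hours at 37 degrees C. The cells were HepG2 CAGA-GFP in 1% FBS DMEM, stimulated with 500 pg/mL TGF-beta after compound addition. %Activity was normalised to no-cell wells (complete cell-killing) and DMSO (no toxicity), and curves were fitted and classified.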
IL-1B inflam inh – qHTS for Inhibitors of Inflammasome Signaling: IL-1-beta AlphaLISA Primary Screen; hit rate 4.7% among 360,000; activity change, % at 57.5 µM; AID 743279, 2014; THP-1 LPS/ATP IL-1B secretion, AlphaLISA, 16 h; active compounds read low; in the data active = activity change below about -50%; inconclusive = mostly about -30% to -49%; also: % is scaled to controls: 0 for no effect and ±100 for the full control effect
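THP-1 cells pretreated 1 hr with compounds (up to 57.5 uM final), then stimulated with LPS (250 ng/mL final) plus ATP (1.25 mM final); secreted IL-1B measured by AlphaLISA after 16 hr, decreased signal indicating inhibition.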
TDP1 cell CPT – qHTS for Inhibitors of human tyrosyl-DNA phosphodiesterase 1 (TDP1): qHTS in cells in presence of CPT. chicken DT40 Tdp1-/-;hTDP1 cells + 20 nM CPT, ATP luminescence, 48 h. Potency, µM (titrated, usually from 46.2 µM), for the others: at the top dose activity change, negative = growth inhibition, hits mostly inhibitors. hit rate 12% among 420,000; also: potency is read from the fitted curve at half-maximal effect; % is scaled to controls: 0 for no effect and ±100 for the full control effect; nearly all actives have a fitted effect of over 55% in size
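Chicken DT40 Tdp1-/- cells complemented with human TDP1, 400 cells/well, exposed to compounds plus 20 nM camptothecin for at least 48 h at 37 C; viability read as ATP content by CellTiter-Glo luminescence.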
TDP1 block – qHTS Assay for Inhibitors of Tyrosyl-DNA Phosphodiesterase (TDP1). hit rate 0.28% among 350,000. recombinant TDP1, AlphaScreen DNA substrate cleavage. AID 485290, 2010. Potency, µM (top dose mostly 130 µM), inactives show at the highest dose activity change, negative = inhibition, hits mostly inhibitors; also: potency is read from the fitted curve at half-maximal effect; % is scaled to controls: 0 for no effect and ±100 for the full control effect; nearly all actives have a fitted effect of over 40% in size
Target sequence (Q9NUW8 whole entry, looked up): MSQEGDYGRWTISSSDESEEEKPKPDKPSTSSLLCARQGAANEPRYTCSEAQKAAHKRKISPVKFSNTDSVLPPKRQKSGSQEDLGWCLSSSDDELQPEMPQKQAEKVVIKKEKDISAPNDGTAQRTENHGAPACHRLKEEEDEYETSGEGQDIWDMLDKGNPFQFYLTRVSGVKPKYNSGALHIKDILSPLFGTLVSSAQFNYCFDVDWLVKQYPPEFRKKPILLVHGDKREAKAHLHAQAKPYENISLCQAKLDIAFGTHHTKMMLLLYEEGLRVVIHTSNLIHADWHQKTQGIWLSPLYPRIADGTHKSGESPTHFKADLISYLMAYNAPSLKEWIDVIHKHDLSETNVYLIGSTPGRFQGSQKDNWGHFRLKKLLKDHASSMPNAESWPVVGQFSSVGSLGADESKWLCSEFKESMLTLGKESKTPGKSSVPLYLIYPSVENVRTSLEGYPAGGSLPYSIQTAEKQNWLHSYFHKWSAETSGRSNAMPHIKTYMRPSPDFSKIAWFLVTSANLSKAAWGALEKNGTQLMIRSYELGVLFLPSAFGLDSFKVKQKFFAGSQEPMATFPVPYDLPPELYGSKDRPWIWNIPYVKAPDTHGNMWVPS
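Enzyme-compound mixtures sat 15 min at room temperature, followed by a 5 min reaction with 15 nM final substrate and 10 min with AlphaScreen beads. Recombinant human Tdp1 was used at 1 nM final.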
TGFb SMAD3 inh – qHTS for Inhibitors of TGF-b; HepG2 CAGA-GFP TGF-b/SMAD3 reporter, GFP fluorescence, 18 h; TGF-beta stimulated, 500 pg/mL final; Potency, µM (highest dose often 46.1 µM), without a hit: at the highest dose activity, negative = inhibition, most hits filed as inhibitors; hit rate 1.2% among 410,000; AID 588855, 2011; also: potency is read from the fitted curve at half-maximal effect; % is scaled to controls: 0 for no effect and ±100 for the full control effect; nearly all actives have a fitted effect of over 65% in size
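TGF-beta reporter screen: HEPG2 CAGA-GFP, 1% FBS, 500 pg/mL TGF-beta final, 18 h; per-cell GFP summed per well; curves fitted and categorized by class.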
Numbers without * were called inactive; ? = inconclusive; . = no result given; [ ] = remark or other dose. Unless noted, calls follow the shape of the dose curve; as a rule, active = well fitted curve in the direction sought with a large enough effect; inconclusive = small, poorly fitted or top-dose-only effect, or another doubt; inactive = no such curve, though single readings can be large; an effect the other way counts as inactive or inconclusive.

SMILES | DT40 TDP1 no CPT | HepG2 tox | IL-1B inflam inh | TDP1 cell CPT | TDP1 block | TGFb SMAD3 inh
COc1ccc(/C=C/c2ccnc3ccccc23)c(OC)c1 | 18µM* | -15% | . | 22µM* | . | ?
Cc1noc(C)c1C(=O)N1CCC[C@@]2(CCN(C(=O)NC(C)C)C2)C1 | 0% | . | . | 4% | . | .
CCCCCC(=C/c1ccccc1)/C=N/Nc1ccc(S(=O)(=O)N2CCOCC2)cc1[N+](=O)[O-] | -23% | -45% | -6 | -4% | . | 25%
COCCCN=C1NN=C(c2cc(C)n(Cc3ccccc3Cl)c2C)CS1 | 2.3µM* | -30% | ? | ? | 7% | ?
Cc1cccc(-n2ccnc2SCC(=O)N2CCCc3ccccc32)c1C | 21µM* | -16% | -21 | 18µM* | 2% | 1%
COCCNC(=O)CSc1c2c(nc3cc(Cl)ccc13)CCCC2 | ? | -24% | . | ? | 1% | ?
Cc1ccc(C(=O)c2c(N)c(-c3nc(-c4ccc5c(c4)OCO5)cs3)c3ccccn23)cc1C | -26% | 7% | . | -10% | 0% | ?
COc1ccc(C(=O)c2c3ccc(C(F)(F)F)cc3[n+]([O-])n2CCCC(N)=O)cc1 | -16% | -4% | -2 | 1% | 1% | -8%
CCOc1ccc(-c2n[nH]c3c2C(c2cccs2)N(c2ccc(Br)cc2)C3=O)cc1 (stereo not given) | ? | -61% | . | ? | 2% | 6.3µM*
CCn1c(SCC(=O)NCCc2ccccc2)nc2sc3c(c2c1=O)CCN(C)C3 | ? | 1% | -9 | ? | 3% | 19%
N#CCOc1ccccc1CNC[C@H]1O[C@@H](n2cnc3c(=O)[nH]c(N)nc32)[C@H](O)[C@@H]1O | -1% | 8% | 10 | 0% | . | -11%
COc1ccc(NC(=O)N2CCc3c(sc4c3CCCC4)C2c2ccccc2OC)cc1 (stereo not given) | 13µM* | -25% | . | 16µM* | 0% | 1%
O=C(NCCOc1ccccc1F)c1cccc(S(=O)(=O)N2CCN(c3ccccc3)CC2)c1 | 26µM* | -18% | -28 | ? | -15% | ?
CCOC(=O)C1=CCN(S(=O)(=O)c2ccccc2Cl)C1c1ccc(C)cc1 (stereo not given) | 18µM* | -15% | 20 | 26µM* | . | -12%
CCc1ccccc1S(=O)(=O)Cc1ccc(C(=O)NCc2ccc(Cl)cc2)o1 | ? | -32% | . | ? | 0% | ?
Cc1ccc2c(ccc[n+]2CC(=O)c2ccccc2)c1 | -29% | 1% | -22 | ? | 2% | -15%
Cc1ccccc1N(C(=O)c1snc(C(N)=O)c1N)C(C(=O)NCC1CCCO1)c1ccc(F)cc1 (stereo not given) | 10µM* | -8% | 19 | 15µM* | 4% | 1%
CCOc1ccc(S(=O)(=O)N2CCCCC2)cc1NC(=O)CN1C(=O)NC(C)(C2CC2)C1=O (stereo not given) | 1% | 9% | 10 | ? | -1%[56.1 µM] | 3%
CCOC(=O)N1CCN(C(c2ccnc3ccccc23)c2nnnn2-c2ccc3c(c2)OCCO3)CC1 (stereo not given) | 16µM* | . | 24 | ? | . | .
O=C(Nc1cccc(Cl)c1)N1CCCC1 | 26µM* | 0% | -18 | 16µM* | 0% | 4%
COCCN(C(=S)Nc1ccccc1OC)C(C)c1cccs1 (stereo not given) | 29µM* | 1% | 7 | 23µM* | -1% | -17%
O=C(c1ccco1)N1CCN=C1SCc1ccc(F)cc1 | -28% | -2% | -2 | 0% | 8% | 4%
CCNc1nc(C#N)nc(N2CCOCC2)n1 | 13µM* | -22% | . | ? | 0% | 0%
COc1ccc(-c2cc(CNc3nc4cc(-c5ccccc5C)sc4c(=O)n3C)on2)cc1 | 21µM* | -26% | -24 | 16µM* | . | ?
CCOc1ccc(NS(=O)(=O)c2ccc3[nH]cc(C(=O)NC4CCCC4)c(=O)c3c2)cc1 | -23% | -43% | . | -1% | -9% | ?
SMILES | DT40 TDP1 no CPT | HepG2 tox | IL-1B inflam inh | TDP1 cell CPT | TDP1 block | TGFb SMAD3 inh
O=c1n(Cc2cc3c(cc2Cl)OCO3)c(=O)n2n1CC[C@H]1/C(=N\OC[C@@H](O)COCc3ccco3)[C@H]3O[C@@H]3[C@@H](O)[C@@H]12 | . | . | . | . | 6%[21 µM] | .
O=S(=O)(CCNCCc1ccccc1)NCc1ccccc1 | -3% | -9% | -7 | -6% | . | -21%
CCOc1ccc(N(CC)C(=O)c2cn(CC)c(=O)c3cc(OC)c(OC)cc23)cc1 | 1% | -14% | 4 | -13% | . | -3%
N#C/C(=N\Nc1ccccc1[N+](=O)[O-])C(=N)N1CCCCC1 | 5.8µM* | 5% | 1 | 5.8µM* | 3% | -1%
CSc1ncccc1C(=O)NCCc1ccccc1F | -2% | -21% | -26 | 6% | . | -2%
CC1(C(=O)NCCc2c[nH]c3ccccc23)CCN1Cc1ccccc1OC(F)F (stereo not given) | ? | -27% | -20 | 18µM* | . | ?
CC(C)NC(=O)CN1CCN(C(c2ccnc3ccccc23)c2nnnn2-c2ccc3c(c2)OCCO3)CC1 (stereo not given) | -22% | . | 23 | -30% | . | .
COc1ccc(/C=C/c2cc[n+](C)c3ccccc23)cc1OC | ? | -8% | . | ? | . | 34%
CCCn1ncc2c(Nc3ccc(C)c(C)c3)ncnc21 | ? | -13% | -64* | ? | 4% | -1%
CCc1ccc([C@@H]2CC=C(C(=O)O)[C@H](c3ccccc3)N2S(=O)(=O)c2ccc(C)cc2)cc1 | -19% | -5% | 30 | -6% | 2% | -4%
Cc1ccc(C(=O)NCCn2c(C)cc3ccccc32)cc1C | 10µM* | -38% | . | 12µM* | 2% | ?
O=C(NCCc1cccs1)C1CC(c2c(Cl)cccc2Cl)=NO1 (stereo not given) | 7.3µM* | -19% | 0 | 4.1µM* | -2% | ?

Assay outcomes from PubChem.
